These entries were drawn from the full list.
aSyn UTR act = Activators via SNCA 5'UTR binding, MLPCN | activity score, % (tested at 7.5 µM), hits read low | AID 1814 | 300,000 tested, 7.1% active | alpha-synuclein 5'UTR reporter, activators screen; in the data active = activity score below about -60%
Active calls of the source: *.

SMILES	aSyn UTR act
CCOc1ccc(-c2nnc(N(CC)C(=O)C3CCC3)s2)cc1	-102.4*
NS(=O)(=O)c1ccc(NC(=O)Nc2ccc3c(c2)OCO3)cc1	-117.8*
Cc1c(C(=O)N2CCCCC2)oc2ccc(Br)cc12	-137.7*
CC(/C=C/c1ccccc1)=N\Nc1ccccc1[N+](=O)[O-]	-149.9*
Cn1cc(CNC(=O)c2ccc3nc(Cc4ccccc4F)oc3c2)cn1	-84.1*
CC(C)(C)NC(=S)NNC(=O)c1cccc(Br)c1	-120.6*
CCN1CCN(c2ncnc3c2cnn3-c2ccccc2)CC1	-98.1*
Cc1occc1C(=O)NNC(=S)Nc1ccccc1	-87.8*
Cc1ccnc(NC(=O)c2cc3ccccc3oc2=O)c1	-202.5*
CC1=NN(c2ccccc2)C(=O)C1C(=O)C(=O)Nc1ccc(F)cc1 (stereo not given)	-167.6*
CSc1cccc(NC(=S)Nc2ccc(F)cc2)c1	-196.4*
O=C(Nc1ccc(CSc2ccccc2)cc1)c1ccco1	-125.4*
O=C(NC(=S)Nc1cccnc1Cl)c1ccco1	-61.9*
CC(C)(C)NC(=O)CSc1ncnc2c1cnn2-c1ccccc1	-73.1*
Cc1ccc(Nc2nc(-c3sc(N)nc3C)cs2)cc1	-133.5*
O=C(Nc1nc2ccccc2s1)c1ccc(Cl)s1	-170.3*
CC(=O)c1cccc(OCc2cc(C(=O)N3C[C@H]4CC[C@H]3C4)no2)c1	-134.0*
CC(=O)Nc1cccc(-c2nc3ccc(NC(C)=O)cc3s2)c1	-133.1*
O=C(Nc1ccccc1)c1ccc(F)cc1F	-107.9*
O=C(CCc1nnc(CCc2c[nH]c3ccccc23)o1)NC1CCC1	-133.0*
Cc1c(/C=C/C(=O)c2cccs2)cnn1C	-125.0*
c1ccc(Sc2ncnc3c2oc2ccccc23)nc1	-194.6*
CN(C)c1ccc(C2=NOC(CN3C(=O)c4ccccc4S3(=O)=O)C2)cc1 (stereo not given)	-134.3*
CCc1ccc(C(=O)COC(=O)c2cccs2)cc1	-139.0*
CCOC(=O)c1cc2c(=O)c3cc(C)ccc3oc2nc1C	-113.9*
SMILES	aSyn UTR act
CC(=O)c1csc(COc2ccccc2)n1	-108.9*
COc1cc(/C=C/c2nc3ccccc3c(=O)[nH]2)ccc1OC(F)F	-195.0*
COc1ccc(NC(=O)c2cccc(Oc3ccccc3)c2)cn1	-108.5*
Nc1c(C(=O)Nc2ccc(S(=O)(=O)N3CCCC3)cc2)sc2nc3ccc(OC(F)(F)F)cc3cc12	109.2
COc1ccc(/C=C2\SC(=O)N(CCNC(=O)C3CCN(S(=O)(=O)c4cccs4)CC3)C2=O)cc1	-112.8*
CCN(CC)CCOC(=O)C(Cc1ccco1)Cc1cccc2ccccc12 (stereo not given)	104.1
Cc1cc2c(cc1C)NC(CC(=O)NCc1ccccc1)C(=O)N2 (stereo not given)	-77.3*
CCOC(=O)N1CCN(c2ncnc3c2cnn3-c2ccc(Cl)cc2)CC1	-85.7*
CCN(CC(=O)NCc1ccc(F)cc1)C(=O)/C=C/c1ccc(S(=O)(=O)N(CC)CC)cc1	-79.0*
COC(=O)c1sccc1NC(=O)COc1ccccc1Cl	-132.0*
COc1cc(CNc2ccc3[nH]c(=O)[nH]c3c2)ccc1OCc1cccc(C)c1	-84.2*
Clc1ccc(SCc2nc3ccccc3[nH]2)cc1	-112.1*
CCN(CC)C(=O)c1ccc2nc3ccccc3nc2c1	50.2
CC(N=c1ccccn1C(=O)Nc1ccc(Cl)cc1)c1ccco1 (stereo not given)	-121.0*
COc1cccc(CNC(=O)CCC2CCCN(C(=O)c3cc4ccccc4o3)C2)c1 (stereo not given)	-77.5*
O=c1[nH]c(/C=C/c2ccccc2Cl)nc2ccccc12	-264.5*
COc1cccc(OC)c1-c1nn2c(-c3ccco3)nnc2s1	-77.9*
CCCCCCSc1nsc(NC(C)=O)n1	-96.9*
Cc1cccc(Nc2nnc(SCC(=O)NC(=O)Nc3ccc4c(c3)OCCO4)s2)c1	-95.2*
COc1ccc(NC(=O)c2ccccc2NC(=O)CSc2ccccc2)cc1	-78.9*
COc1ccc(C(=O)Nc2ccc(Cl)cn2)cc1Cl	-181.5*
COc1ccccc1C(=O)Nc1nnc(SCC(=O)Nc2ccc3c(c2)oc2ccccc23)s1	-152.1*
CS(=O)(=O)N1CCN(c2ccc(NC(=O)c3ccc(Br)o3)cc2)CC1	-123.4*
COC(=O)c1cc(NC(=O)c2c(Cl)nc3sccn23)cc(C(=O)OC)c1	79.5
C/C(=N\NC(=O)c1csc(C)c1C)c1ccc(Cl)s1	-124.9*
SMILES	aSyn UTR act
O=C(NCCSC1CCCCC1)c1ccccc1	-66.9*
C/C(=N\NC(=O)c1cc(O)ccc1O)c1cccc(NC(=O)c2ccc(Cl)cc2)c1	-98.5*
O=C1OCCC1Sc1nnc(-c2ccc3c(c2)OCO3)o1 (stereo not given)	54.8
Cc1cc(C)c2c(N)c3ccccc3nc2n1	-622.7*
COc1ccc(-c2nc3c4ccccc4ccn3c2CN2CCOCC2)cc1OC	-94.7*
Clc1ccc(-c2ccc(/C=N/Nc3nncc(-c4ccccc4)n3)o2)cc1	-75.3*
CC1=NN(c2cccc(C(=O)O)c2)C(=O)/C1=C\C=C/c1ccccc1	-63.8*
Cc1ccc(N=Cc2nc(-c3ccco3)oc2O)cc1	-68.9*
Cc1cc2nc(-c3ccc(SCc4ccc(C(=O)O)cc4)nc3)[nH]c2cc1C	-160.0*

Compound activity: PubChem, Broad Institute
